Source: PubChem
697 NFkB inh: inhibitors of the PMA/ionomycin-induced NF-kB reporter in 697 B cells; 697 B-cell NF-kB luciferase reporter, 16 h; inhibition, % at 4 µM; 330,000 compounds, 0.33% hits; AID 435022; in the data active means inhibition above about 35%
NR2F2 inh: blocks human COUP-TFII nuclear receptor. P24468. HEK293T NGFI-A luciferase reporter, luminescence. inhibition, % at 8.6 µM. 370,000 compounds, 0.7% hits;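 active means inhibition above a per-plate cutoff, mean inhibition of test wells between control levels plus 3 SD, cut at about 38% in these data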;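 further: cells cotransfected with COUP-TFII expression vector driving the NGFI-A reporter; 0% = median of COUP-TF2 test wells and 100% = reporter-only cells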
Target sequence (P24468 whole entry, looked up): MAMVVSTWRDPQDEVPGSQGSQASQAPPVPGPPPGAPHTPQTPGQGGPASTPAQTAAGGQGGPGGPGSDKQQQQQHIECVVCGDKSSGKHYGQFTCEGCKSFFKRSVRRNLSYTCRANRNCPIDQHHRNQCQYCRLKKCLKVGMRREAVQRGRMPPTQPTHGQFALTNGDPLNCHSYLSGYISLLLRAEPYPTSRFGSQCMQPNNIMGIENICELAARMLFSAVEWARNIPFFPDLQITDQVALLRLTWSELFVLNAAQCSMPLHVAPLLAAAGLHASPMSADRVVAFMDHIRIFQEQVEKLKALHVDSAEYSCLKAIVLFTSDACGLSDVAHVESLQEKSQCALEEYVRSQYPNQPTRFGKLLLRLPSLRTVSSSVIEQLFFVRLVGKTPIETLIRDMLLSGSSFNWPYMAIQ
Gli-Sufu antag: Gli-Sufu pathway antagonism. AID 588413. 340,000 compounds, 0.74% hits. inhibition, % at 5 µM. Sufu-KO-LIGHT fibroblasts, Gli luciferase reporter luminescence;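 active means inhibition above about 55%, limit read from the data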;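 further: 0% = DMSO-treated cells and 100% = wells with medium but no cells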
TAG inh: reduces triacylglycerol accumulation in H9c2 cells | 230,000 compounds, 0.66% hits | inhibition, % at 12.5 µM | Nile Red lipid (TAG) fluorescence; cells loaded with 200 µM oleic acid | AID 651582;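 active means pattern-corrected inhibition of lipid staining of at least 50% with the nuclear-stain viability signal not falling by more than 50%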;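 further: 0% = DMSO wells and 100% = triacsin C control wells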
Cardio protect: myocardial damage modulation in H9c2 cells; H9c2 cardiomyocytes, H2O2 injury protection, ATPLite, 2 h; protection from H2O2 cell death, % at 20 µM; 360,000 compounds, 0.63% hits;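 active means compounds giving at least 50% protection of heart cells from peroxide-induced death in the single-dose screen, raw or plate-pattern-corrected value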;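 further: 0% = DMSO wells with peroxide and 100% = DMSO wells without peroxide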
Jurkat NFkB inh: lowers PMA/ionomycin-induced NF-kB signal in Jurkat cells; 330,000 compounds, 0.53% hits; inhibition, % at 4 µM; PMA/ionomycin-induced NF-kB luciferase reporter, luminescence; AID 435003; in the data active means inhibition above about 50%
Jurkat NFkB conf: inhibitors of the PMA/ionomycin-induced NF-kB reporter in Jurkat cells, retest. shares compounds with Jurkat NFkB inh. Jurkat NF-kB luciferase, 16 h. inhibition, % at 4 µM. 2,700 compounds, 27% hits. AID 435020;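 active means inhibition reaching about 45% at 4 µM in either replicate, limit read from the data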;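 further: plate controls were PMA/ionomycin stimulated DMSO wells for no effect and unstimulated DMSO wells for full effect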
697 NFkB conf: lowers PMA/ionomycin-induced NF-kB signal in 697 B cells; 2,000 compounds, 35% hits; 697 B-cell NF-kB luciferase, 16 h; inhibition, % at 4 µM; AID 449746; shares compounds with 697 NFkB inh; in the data active means inhibition mostly above about 28%, no sharp cut-off; inactive means mostly below about 22%
Gli antag conf: confirmation of Gli-SUFU pathway antagonists; 2,500 compounds, 40% hits; AID 602428; inhibition, % at 5 µM; shares compounds with Gli-Sufu antag; Sufu-KO-LIGHT cells, Gli luciferase reporter, luminescence;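 active means mean inhibition at 5 µM reaching about 45%, limit read from the data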;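 further: plate controls were DMSO-treated cells for no effect and wells lacking cells for full effect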
Gli cytotox: counter-screen for Gli-SUFU antagonists: cytotoxicity; shares compounds with Gli-Sufu antag; Sufu-KO-LIGHT cells cytotoxicity, ATP luminescence; cytotoxicity, % at 5 µM; 2,500 compounds, 32% hits; AID 651994;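 active means mean cytotoxicity at 5 µM above about 25%, limit read from the data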;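 further: cells exposed to compound overnight for roughly 16 to 18 hours; plate controls were DMSO wells with cells for no effect and medium without cells for full effect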
Wnt3a counter: Wnt3a reporter inhibition counter-screen; shares compounds with Gli-Sufu antag; Wnt-LIGHT cells, Wnt3a-driven luciferase reporter, luminescence; inhibition, % at 6.25 µM; 2,500 compounds, 20% hits;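 active means mean inhibition above about 25%, limit read from the data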
VP16 Luc counter: inhibits VP16 reporter, flagging COUP-TFII antagonist hits; HEK293 Gal4-VP16 luciferase reporter, luminescence; inhibition, % at 8.5 µM; 2,500 compounds, 25% hits; shares compounds with NR2F2 inh; AID 687007; in the data active means inhibition above about 13%
NR2F2 inh conf: COUP-TFII (NR2F2) inhibition, confirmation assay; HEK293 NGFI-A luciferase reporter, luminescence; 2,500 compounds, 45% hits; shares compounds with NR2F2 inh; AID 687008; inhibition, % at 8.5 µM;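 active means mean inhibition over three repeats above a set limit taken from the earlier primary screen, cut at about 38% in these data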;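 further: 100% = cells given the luciferase reporter alone without the COUP-TF2 vector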
* hit, by the source's call; i = inactive; x = no result given. The list is not random: actives were taken first. Their share in the collection is about 2.6%.

SMILES	697 NFkB inh	NR2F2 inh	Gli-Sufu antag	TAG inh	Cardio protect	Jurkat NFkB inh	Jurkat NFkB conf	VP16 Luc counter	NR2F2 inh conf	others
CCC(=O)Nc1ccc2nc(C3CC3)n(Cc3ccc(C(C)(C)C)cc3)c(=O)c2c1	i	14	-65	1	-9	-192	-105	x	x	697 NFkB conf=i
O=C(Nc1ncccc1O)c1ccc(S(=O)(=O)Nc2ccccc2)cc1	-402	36	44	-49	3	12	x	x	x	697 NFkB conf=-359
Cc1ccc2oc(/N=C(\N)NC(=O)C(C)(C)C)nc2c1	-44	93*	75*	6	-14	60*	87*	88*	105*
CCOc1ccc(-c2cc(CCCC(=O)Nc3cccc(OC)c3)no2)cc1	48*	42*	5	36	-15	56*	61*	2	16	697 NFkB conf=48*
Cc1ccc(/C(N)=N/OC(=O)c2ccc(C)cc2Cl)cc1	-310	31	-30	x	-19	-193	-10	x	x	697 NFkB conf=-288
CC1CCN(S(=O)(=O)c2ccc3c(c2)C(=NO)c2cc(S(=O)(=O)N4CCC(C)CC4)ccc2-3)CC1	97*	16	-5	84*	-29	96*	17	x	x	697 NFkB conf=93*
Oc1c(-c2cc(-c3ccco3)[nH]n2)ccc2ccccc12	-147	-51	-90	11	-2	-156	-73	x	x
O=C(/C=C/c1ccc(S(=O)(=O)N2CCOCC2)cc1)NCc1ccccc1F	-34	33	52	-8	-4	3	x	x	x	Gli antag conf=33;Gli cytotox=9;Wnt3a counter=-5
O=C(NC(Nc1nc2ccc([N+](=O)[O-])cc2s1)(C(F)(F)F)C(F)(F)F)c1ccccc1Cl	-37	75*	93*	10	-15	78*	70*	18*	74*
COc1cccc2c1C(=O)O/C2=C/c1ccc2c(c1)OCO2	-342	-44	x	-4	-36	-63	x	x	x	697 NFkB conf=-446
Cc1cc(C(F)(F)F)c(C#N)c(SCC(=O)Nc2nc3ccccc3s2)n1	i	56*	16	-20	-12	-77	x	21*	57*	697 NFkB conf=-298
O=C(Nc1ccc(S(=O)(=O)Nc2ccc(F)cc2)cc1)c1ccc(CN2CCOCC2)cc1	47*	73*	4	-6	-14	63*	63*	9	62*	697 NFkB conf=19
Cc1cccc(NC(=O)[C@H](Cc2c[nH]c3ccccc23)NC(=O)[C@@H]2Cc3ccccc3CN2)c1	i	-66	-48	x	-2	-65	x	x	x	697 NFkB conf=1
Cc1ccc(C(=O)c2cc([N+](=O)[O-])ccc2N2CCCCC2)c(C)c1	-131	-71	59*	x	-15	66*	55*	x	x	Gli antag conf=53*;Gli cytotox=60*;Wnt3a counter=16
COc1ccc(Cn2c(C3CC3)nc3ccc(NC(=O)C4CC4)cc3c2=O)cc1	-290	-35	-115	13	-4	-161	-109	x	x	697 NFkB conf=-257
Cc1ccnc(NC(=O)Nc2cccc(F)c2)c1	-303	-12	-131	x	-9	-176	-121	x	x	697 NFkB conf=-257
CSc1ccc(CN2CCN(Cc3ccc([N+](=O)[O-])cc3)CC2)cc1	-24	51*	16	-7	-14	55*	26	3	46*
NC1=NC[C@H](Cc2ccc(O)cc2)N1CCCCC1CCCCC1	41*	38*	59*	1	-6	79*	50*	15*	26	697 NFkB conf=40*
Cn1c(-c2ccccc2)cc2c3no[n+]([O-])c3ccc21	-262	-4	-9	-29	6	-33	x	x	x	697 NFkB conf=-133
CCCCNC(=O)C1CCCN1C(=O)Nc1ccc(Cl)cc1 (stereo not drawn)	x	-2	x	x	x	x	x	x	x
COc1ccc(C(=O)NC(=O)NC2(C(Cl)(Cl)Cl)OCCO2)cc1	-274	-64	-146	15	-5	-277	-155	x	x	697 NFkB conf=-316
